Compound activity as filed in PubChem.
Marburg entry inh – Marburg virus entry inhibition; Marburg virus pseudotyped entry inhibition, cell reporter; Potency, µM (titrated, usually from 37.8 µM), without a hit: at the highest dose activity change, negative = inhibition, actives largely listed as inhibitors; hit rate 1.8% among 300,000; calls by dose curve; tested in HEK293 cells; further: potency means the concentration at half of the fitted maximal effect; on the % scale 0 is the no-effect control and ±100 the full control effect
Shiga inhibitor – inhibitors of Shiga toxin in Vero cells; Vero cells, Shiga toxin protein synthesis inhibition reporter; inhibition, % at 38.7 µM; AID 2315; hit rate 9.2% among 290,000; in the data active means inhibition mostly above about 28%, no sharp cut-off; inactive means mostly below about 43%; further: 0% is about no effect
CHX counter – affects cycloheximide protein synthesis inhibition readout, counter-screen; cell reporter, cycloheximide protein synthesis inhibition counterscreen; max response, %; hit rate 12% among 300,000; AID 2314; in the data active means max response mostly above about 13%, no sharp cut-off; inactive means mostly below about 14%; further: read at 38.3 µM for the half of the compounds with a filed dose; 0% is about no effect
Lassa entry inh – blocks Lassa virus binding to or entry into cells; Lassa virus pseudotype entry inhibition, cell reporter; Potency, µM (top dose mostly 37.9 µM), for the others: at the top dose activity change, negative = inhibition, hits mostly inhibitors; AID 540256; hit rate 1.2% among 300,000; calls by dose curve; tested in HEK293 cells; further: potency means the concentration at half of the fitted maximal effect; on the % scale 0 is the no-effect control and ±100 the full control effect; nearly all actives have a fitted effect of over 50% in size
AMA1-RON2 inh – disrupts binding of P. falciparum AMA1 to RON2 | AlphaScreen AMA1-biotinylated RON2 peptide binding | Potency, µM (doses to about 58.2 µM), for the others: top-dose activity change, negative = inhibition, usual class: inhibitors | hit rate 0.2% among 360,000; active means well fitted inhibition curve with a large enough effect; inconclusive means small, poorly fitted or top-dose-only effect; inactive means no such curve, though single readings can be large or run the other way;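 further: potency means the concentration at half of the fitted maximal effect; 0% = vehicle wells and -100% = peptide control; nearly all actives have a fitted effect of over 45% in size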
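AMA1 (3D7) with his tag at 25 nM final met compounds first, then biotinylated RON2 peptide at 25 nM; detection used donor plus acceptor beads, 10 µg/mL apiece, read by AlphaScreen after 30 min at room temperature.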
Starred values were filed as active, the others as inactive; u = inconclusive; x = no result shown; + = active, no number; [ ] = dose if it differs, or a comment. Only a selection was taken, and hits are over-represented in it overall.

SMILES	Marburg entry inh	Shiga inhibitor	CHX counter	Lassa entry inh	AMA1-RON2 inh
Nc1nc(NC(=O)c2ccccc2)nn1-c1ccccc1	u	36*	13*	21%	-1%
Cc1cc(NC(=O)c2ccc3sc([C@@H]4O[C@H](CO)[C@H](O)[C@H](O)[C@H]4O)nc3c2)n(C)n1	x	x	x	x	-3%
Cc1cc(N/N=C\c2ccccc2)nc(-c2ccccc2O)n1	-2%	83*	84*	5%	0%
Fc1ccc(-c2nc(-c3cccs3)no2)cc1	x	127*	44*	x	7%
COC1(C(F)(F)F)NC(=O)N(c2ccc(F)cc2)C1=O (stereo not given)	-4%[46.1 µM]	x	x	-1%[46.1 µM]	x
COc1ccc(CC(C)NCC(O)c2ccc(O)c(NC=O)c2)cc1 (stereo not given)	x	x	x	x	16%
Cc1cccc(N2CCN(C(=O)CN3C(=O)C4CC=CCC4C3=O)CC2)c1C (stereo not given)	21%[46.1 µM]	76*	28	-4%	-11%
Cc1ccccc1COC(=O)c1nn(-c2ccccc2)nc1N	u	54*	32*	u	31%
COc1cccc(OCc2cc(/C=N/NC(=O)c3ccn[nH]3)ccc2OC)c1	2%	71*	50*	-24%	103%
O=C1NC[C@H](CCCCN2C[C@H](Cc3ccccc3)N(CCc3ccc(O)cc3)C(=O)C2=O)N(CCc2ccccc2)C1=O	x	x	x	x	1%
COc1ccc(OCCN2CCN(C(=O)c3ccc(OC)c(OC)c3)CC2)cc1	u	-5	-4	u	-4%
CCCCCN1C=CC(=C2C(=O)c3ccccc3C2=O)C=C1	x	-33	-15	x	-5%
Cc1ccc(C(=O)c2oc3ccccc3c2N)cc1	u	74*	20*	13%	10%
COc1ccccc1-c1cc(C(=O)N/N=C\c2cnn(C)c2C)c2ccccc2n1	-2%	10	-6	u	59%
Cc1ccc2nc(C)cc(C(=O)N3CCCC(N4CCN(c5ccccc5C)CC4)C3)c2c1 (stereo not given)	-11%	-8	8	-22%	12%
COc1ccccc1N1CCN(/N=C/c2ccc(Cl)c([N+](=O)[O-])c2)CC1	x	43*	55*	x	u
COc1ccc(-n2nc([N+](=O)[O-])c(=NCCc3ccccc3)n2O)cc1	u	-8	15*	16%	-24%
CC1CCN(CCCCOc2ccc(C(=O)c3ccccc3)cc2)CC1	u	-5	1	16µM*	u
CCc1ccc(NC(=O)Nc2cccs2)cc1	u	56*	20*	u	-3%
COc1ccc(/C=N/n2c(N)nc3ccccc32)cc1OC	-20%	51	29*	19%	-8%
O=C(CSc1ccccc1F)Nc1ccc(N2CCOCC2)cc1	x	x	x	x	-1%
Cc1cc(C)n(-c2nnc3c4ccccc4n(C)c3n2)n1	27%[46.1 µM]	113*	44*	0%[46.1 µM]	7%
Cn1cnc([N+](=O)[O-])c1Sc1nc(N)nc2c1ncn2C1OC(CO)C(O)C1O (stereo not given)	u	x	x	2.8µM*	10%
O=C(O)c1ccccc1C(=O)Nc1ccccc1NC(=O)c1ccccc1C(=O)O	u	x	x	2%	17%
C/C=C/c1ccc(OCCCNC(C)CC)c(OC)c1 (stereo not given)	u	-3	2	3%	20µM*
SMILES	Marburg entry inh	Shiga inhibitor	CHX counter	Lassa entry inh	AMA1-RON2 inh
Cc1cccc(NC(=O)C2COc3ccccc3O2)n1 (stereo not given)	x	55*	47*	x	0%
COc1cccc(NC(=O)Cn2c(=O)n(CCCCC(=O)NCCc3ccccc3)c(=O)c3ccccc32)c1	-5%[46.1 µM]	x	x	9%[46.1 µM]	x
O=C(NCc1ccccc1)c1ccccc1Br	4%[14.2 µM]	8	3	13%	0%
O=C(CN1CCC(Cc2ccccc2)CC1)NC(=O)NCc1ccccc1	21%	-6	-3	-11%	-4%
COc1ccc(NC(=O)c2cc(-c3ccccc3)on2)cc1	x	x	19*	x	23%
Cc1oc(-c2ccc(Cl)cc2)nc1CS(=O)CC(=O)NCc1ccc(Cl)cc1 (stereo not given)	u	x	x	-5%[46.1 µM]	x
CC1CCC(=O)N(CCOc2ccccc2)CC1 (stereo not given)	x	58*	39*	x	-3%
O=C(Nc1ccc(Oc2ncccn2)cc1)c1ccco1	9%	43	13	8%	10%
O=C(/C=C/c1ccccc1)Nc1cc(C(=O)O)cc(C(=O)O)c1	x	-14	1	x	-3%
CCOC(=O)c1cc(CC)sc1NC(=O)COc1ccccc1C	x	x	x	17%[46.1 µM]	x
Cc1cc2cc(CCNC(=O)C(=O)c3c[nH]c4ccccc34)c(=O)[nH]c2cc1C	u	-2	-2	13µM*	15%
CCCCOC(=O)NS(=O)(=O)c1sc(CC(C)C)cc1-c1ccc(Cn2c(CC)nc3c(C)cc(C)nc32)cc1	10µM*	x	x	9.2µM*	x
COC(=O)C#CC(=O)OC	x	-7	-5	x	x
Cc1cccc(C)c1-n1nnnc1C1(C)CCC(=O)N1C1CC1 (stereo not given)	x	x	x	x	8%
COc1ccc(/C=C/C(=O)Nc2ccc(C(C)=O)cc2)cc1S(=O)(=O)N1CCOCC1	x	x	x	x	-2%
Clc1ccc(-n2ncc3c(NCCCn4ccnc4)ncnc32)cc1	u	35*	21*	u	11%
C/C(=N/N=C/c1ccc(N(C)C)cc1)c1ccccc1	u	168*	47*	u	-14%
CCc1ccc(OCC(=O)N/N=C(\C)c2ccc(OC(F)F)cc2)cc1	0%	31	-1	u	19%
CCOc1ccc(NC(=O)COC(=O)c2ccc3c(c2)C(=O)N(CCc2ccccc2)C3=O)cc1	6%	66*	19*	2%	13%
COc1cccc(CNC(=O)CCc2c(C)nn(-c3ccc(N4CCCC4)nn3)c2C)c1	x	x	x	-1%[46.1 µM]	x
COc1ccc(CN2CCn3nc(C(=O)NC4CC4)cc3C2=O)cc1	u	2	5	27%[46.1 µM]	-7%
COc1ccc(-c2nn(-c3ccccc3)cc2/C=N/O)cc1OC	x	15	1	x	-10%
O=C(Nc1ccccn1)c1ccc([N+](=O)[O-])cc1Cl	10%	35	16*	2%	-1%
CCOc1ccc(-c2nc3c(C#N)c[nH]n3c2NC2CCCC2)cc1	0%[46.1 µM]	x	x	-11%[46.1 µM]	x
Cc1ccc(C(=O)Nc2ccccc2NC(=O)c2ccc(C)o2)o1	-18%	2	2	-4%	6%
SMILES	Marburg entry inh	Shiga inhibitor	CHX counter	Lassa entry inh	AMA1-RON2 inh
Cc1ccc2oc(C(=O)NCC3CCOCC3)c(C)c2c1	x	59*	21	x	-9%
Cc1cccc(N2CCN(C(=O)CCNS(=O)(=O)c3ccc4c(c3)oc(=O)n4C)CC2)c1C	u	1	8	u	14%
COc1ccc(C(CC(=O)c2ccc(C)cc2)C(C#N)C#N)cc1OC (stereo not given)	u	66*	29*	u	-10%
O=C(Cc1ccc(Br)cc1)NC1CCCCC1	14%	20	22*	1%	-15%
O=C(CSCc1ccccc1)N1CCN(c2cccc(C(F)(F)F)c2)CC1	-3%	3	7	4%	21%
O=C(c1cccs1)n1nc(-c2ccccc2)nc1NCc1ccco1	-10%	7	-4	-7%	1%
